Reference: PubChem BioAssay (EPA / NIEHS)
Some structures have more than one record in an assay (separate samples or runs), and their calls can disagree. Active and inactive are the calls of the source. Rule for the calls: active = hit-call score of the fitted dose curve at least 0.9, where 1 is the maximum; inactive = score below 0.9.

Assays:
[1] = read-out: Vascular cell adhesion molecule 1 (VCAM1), VCAM1 (gene 7412); test: BSK_hDFCGF_VCAM1: BioMAP Diversity Plus: hDFCGF Assay for Vascular cell adhesion molecule 1 (VCAM1) Biomarker Activity (AID 2283065); conditions: primary human foreskin fibroblasts; actives raise or lower the signal;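 for AC50: VCAM-1 protein level quantified by ELISA after 24 h chemical exposure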
How it was run: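 Human foreskin fibroblast primary cells, chemical exposure 24 h; VCAM-1 by ELISA; bidirectional fit, DMSO = negative control/baseline.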

[2] = read-out: Plasminogen activator inhibitor-1 (PAI1), SERPINE1 (gene 5054); test: BSK_hDFCGF_PAI1: BioMAP Diversity Plus: hDFCGF Assay for Plasminogen activator inhibitor-1 (PAI1) Biomarker Activity (AID 2283066); conditions: primary human foreskin fibroblasts; actives raise or lower the signal
How it was run: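 Primary dermal fibroblasts (human foreskin), hDFCGF system; compound 24 h; PAI-1 by ELISA; bidirectional fit vs DMSO control.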

[3] = read-out: Intercellular Adhesion Molecule 1 (ICAM1), ICAM1 (gene 3383); test: BSK_KF3CT_ICAM1: BioMAP Diversity Plus: KF3CT Assay for Intercellular Adhesion Molecule 1 (ICAM1) Biomarker Activity (AID 2283067); conditions: primary human keratinocytes with fibroblasts; actives raise or lower the signal
How it was run: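 ICAM-1 levels are measured by ELISA 24 h after dosing a primary human co-culture of keratinocytes and foreskin fibroblasts. Activity in either direction is fitted relative to DMSO vehicle.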

[4] = read-out: Interferon-gamma inducible Protein 10 (IP10), CXCL10 (gene 3627); test: BSK_KF3CT_IP10: BioMAP Diversity Plus: KF3CT Assay for Interferon-gamma inducible Protein 10 (IP10) Biomarker Activity (AID 2283068); conditions: primary human keratinocytes with fibroblasts; actives raise or lower the signal
How it was run: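 KF3CT co-culture (keratinocytes + foreskin fibroblasts), 24 h compound, IP-10 by ELISA; bidirectional fit vs DMSO baseline.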

[5] = BSK_KF3CT_SRB: Viability Assessment in the BioMAP Diversity Plus: KF3CT Assay (AID 2283069); conditions: primary human keratinocytes with fibroblasts;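 note: total protein by sulforhodamine B staining as a cytotoxicity measure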
How it was run: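 Human primary keratinocyte plus foreskin fibroblast co-culture exposed to chemicals for 24 h. Total protein measured by 0.1% sulforhodamine B staining after 10% TCA fixation, read at 560 nm; bidirectional fitting versus DMSO baseline.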

[6] = read-out: Interleukin-1 alpha (IL1a), IL1A (gene 3552); test: BSK_KF3CT_IL1a: BioMAP Diversity Plus: KF3CT Assay for Interleukin-1 alpha (IL1a) Biomarker Activity (AID 2283070); conditions: primary human keratinocytes with fibroblasts; actives raise or lower the signal
How it was run: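 Human keratinocyte plus foreskin fibroblast primary co-culture, sampled 24 h after chemical dosing. IL-1a measured by ELISA; responses fitted bidirectionally against DMSO baseline (negative control), so gain or loss of signal both count.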

[7] = read-out: TIMP metallopeptidase inhibitor 2 (TIMP2), TIMP2 (gene 7077); test: BSK_KF3CT_TIMP2: BioMAP Diversity Plus: KF3CT Assay for TIMP metallopeptidase inhibitor 2 (TIMP2) Biomarker Activity (AID 2283071); conditions: primary human keratinocytes with fibroblasts; actives raise or lower the signal
How it was run: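 Cells: human keratinocytes co-cultured with foreskin fibroblasts. Treat with chemical, 24 h. Measure TIMP-2 by ELISA; fit curves bidirectionally vs DMSO baseline.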

[8] = read-out: Transforming growth factor beta 1 (TGFb1), TGFB1 (gene 7040); test: BSK_KF3CT_TGFb1: BioMAP Diversity Plus: KF3CT Assay for Transforming growth factor beta 1 (TGFb1) Biomarker Activity (AID 2283072); conditions: primary human keratinocytes with fibroblasts; actives raise or lower the signal
How it was run: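 Primary human skin cells (keratinocytes, foreskin fibroblasts) were co-cultured, exposed to test chemical and sampled at 24 h. TGF-b1 levels were measured by ELISA and fitted bidirectionally relative to DMSO.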

[9] = read-out: C-C motif chemokine 2 (Homo sapiens) (UniProt P13500); test: BSK_KF3CT_MCP1: BioMAP Diversity Plus: KF3CT Assay for Monocyte Chemoattractant Protein 1 (MCP1/CCL2) Biomarker Activity (AID 2283073); conditions: primary human keratinocytes with fibroblasts; actives raise or lower the signal
How it was run: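 ELISA readout of MCP-1 after 24 h chemical dosing of a human skin primary co-culture of keratinocytes and foreskin fibroblasts. Activity was fitted in both directions against DMSO.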

[10] = read-out: Matrix Metallopeptidase 9 (MMP9), MMP9 (gene 4318); test: BSK_KF3CT_MMP9: BioMAP Diversity Plus: KF3CT Assay for Matrix Metallopeptidase 9 (MMP9) Biomarker Activity (AID 2283074); conditions: primary human keratinocytes with fibroblasts; actives raise or lower the signal;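 for AC50: MMP9 protein level quantified by ELISA in the co-culture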
How it was run: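 Keratinocyte plus foreskin fibroblast human primary skin co-culture was dosed with chemical and MMP-9 was quantified by ELISA 24 h later. Bidirectional curve fitting used DMSO as negative control and activity baseline.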

[11] = read-out: urokinase plasminogen activator (uPA), PLAU (gene 5328); test: BSK_KF3CT_uPA: BioMAP Diversity Plus: KF3CT Assay for urokinase plasminogen activator (uPA) Biomarker Activity (AID 2283075); conditions: primary human keratinocytes with fibroblasts; actives raise or lower the signal
How it was run: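 Human keratinocyte plus foreskin fibroblast primary co-culture exposed to chemical for 24 h. uPA levels were quantified by ELISA, and activity was fitted bidirectionally against a DMSO negative-control baseline.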

CD40, CD40 (gene 958) = test: BSK_LPS_CD40: BioMAP Diversity Plus: LPS Assay for CD40 Biomarker Activity (AID 2283076); conditions: primary human HUVEC with PBMC; actives raise or lower the signal
How it was run: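 Cells were dosed, incubated 24 h, then assayed for CD40 by ELISA. Gain or loss of signal was analysed relative to DMSO controls. The culture paired human umbilical vein endothelium with peripheral blood mononuclear cells.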

[12] = read-out: E-selectin (Homo sapiens) (UniProt P16581); test: BSK_LPS_Eselectin: BioMAP Diversity Plus: LPS Assay for Eselectin Biomarker Activity (AID 2283077); conditions: primary human HUVEC with PBMC; actives raise or lower the signal
How it was run: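 Primary human vascular co-culture (endothelium plus PBMC) was dosed with chemical, then E-selectin quantified by ELISA at 24 h. Endpoint values derive from bidirectional curve fitting relative to DMSO.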

[13] = read-out: Interleukin-8 (IL8), CXCL8 (gene 3576); test: BSK_LPS_IL8: BioMAP Diversity Plus: LPS Assay for Interleukin-8 (IL8) Biomarker Activity (AID 2283078); conditions: primary human HUVEC with PBMC; actives raise or lower the signal
How it was run: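 Readout is IL-8 by ELISA, taken 24 h after compounds were added to LPS-stimulated endothelial/PBMC co-cultures. Both increases and decreases relative to DMSO control were scored through bidirectional fitting.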

[14] = read-out: Interleukin-1 alpha (IL1a), IL1A (gene 3552); test: BSK_LPS_IL1a: BioMAP Diversity Plus: LPS Assay for Interleukin-1 alpha (IL1a) Biomarker Activity (AID 2283080); conditions: primary human HUVEC with PBMC; actives raise or lower the signal
How it was run: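 ELISA read-out of IL-1 alpha from a human primary vascular co-culture (endothelium plus PBMC) under LPS, sampled 24 hours post-dosing. Activity was fitted in both directions relative to DMSO controls.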

[15] = read-out: Monocyte Chemoattractant Protein-1 (MCP1), CCL2 (gene 6347); test: BSK_LPS_MCP1: BioMAP Diversity Plus: LPS Assay for Monocyte Chemoattractant Protein-1 (MCP1) Biomarker Activity (AID 2283081); conditions: primary human HUVEC with PBMC; actives raise or lower the signal;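 for AC50: secreted MCP-1 protein quantified by ELISA in culture supernatant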
How it was run: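 Human endothelial–PBMC co-cultures were dosed with chemical, then LPS-driven MCP-1 levels were quantified by ELISA at 24 h. Activity in either direction was fitted versus DMSO negative control.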

[16] = BSK_LPS_PGE2: BioMAP Diversity Plus: LPS Assay for Prostaglandin E2 (PGE2) Biomarker Activity (AID 2283082); conditions: primary human HUVEC with PBMC; actives raise or lower the signal
How it was run: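 LPS-activated HUVEC/PBMC co-culture; cmpd dosed, 24 h; PGE2 by ELISA; bidirectional fit vs DMSO; SRB (0.1%, TCA-fixed, 560 nm) in parallel plates for overt cytotox.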

[17] = read-out: Macrophage colony-stimulating factor (MCSF), CSF1 (gene 1435); test: BSK_LPS_MCSF: BioMAP Diversity Plus: LPS Assay for Macrophage colony-stimulating factor (MCSF) Biomarker Activity (AID 2283083); conditions: primary human HUVEC with PBMC; actives raise or lower the signal
How it was run: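 ELISA readout of M-CSF after 24 h compound exposure in a human endothelial/PBMC co-culture. Activity, in either direction, is fitted relative to DMSO vehicle.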

[18] = read-out: Tissue Factor, F3 (gene 2152); test: BSK_LPS_TissueFactor: BioMAP Diversity Plus: LPS Assay for Tissue Factor Biomarker Activity (AID 2283084); conditions: primary human HUVEC with PBMC; actives raise or lower the signal
How it was run: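 ELISA signal for cell-surface Tissue Factor (CD142) was read 24 h after compound dosing of an LPS-stimulated human endothelial–PBMC primary co-culture. Gain or loss of signal was scored relative to DMSO.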

[19] = read-out: Tumor necrosis factor (Homo sapiens) (UniProt P01375); test: BSK_LPS_TNFa: BioMAP Diversity Plus: LPS Assay for Tumour Necrosis Factor alpha (TNFa) Biomarker Activity (AID 2283085); conditions: primary human HUVEC with PBMC; actives raise or lower the signal;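 for AC50: TNFa protein level quantified by ELISA in the co-culture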
How it was run: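 Read-out is ELISA of TNFa in primary human endothelial cell–PBMC co-cultures at 24 h after compound. Activity in either direction was fitted against DMSO.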

Measured: AC50

Chain of E-selectin (Homo sapiens) (P16581 whole entry, looked up): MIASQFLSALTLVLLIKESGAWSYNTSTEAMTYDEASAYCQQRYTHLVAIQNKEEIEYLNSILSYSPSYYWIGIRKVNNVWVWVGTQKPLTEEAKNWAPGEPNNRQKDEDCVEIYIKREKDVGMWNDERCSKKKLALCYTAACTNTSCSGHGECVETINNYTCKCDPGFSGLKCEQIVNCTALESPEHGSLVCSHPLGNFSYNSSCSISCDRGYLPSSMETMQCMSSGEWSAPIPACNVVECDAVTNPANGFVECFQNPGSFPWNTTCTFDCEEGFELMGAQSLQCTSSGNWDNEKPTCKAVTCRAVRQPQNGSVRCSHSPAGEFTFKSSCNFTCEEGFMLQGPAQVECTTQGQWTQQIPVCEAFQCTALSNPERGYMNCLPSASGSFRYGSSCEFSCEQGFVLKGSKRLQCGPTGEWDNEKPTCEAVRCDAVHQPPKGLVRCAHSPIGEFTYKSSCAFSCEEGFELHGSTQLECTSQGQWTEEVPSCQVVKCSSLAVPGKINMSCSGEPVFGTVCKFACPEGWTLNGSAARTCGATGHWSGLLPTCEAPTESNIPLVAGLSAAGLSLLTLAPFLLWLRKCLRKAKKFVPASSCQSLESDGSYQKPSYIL
Chain of Tumor necrosis factor (Homo sapiens) (P01375 whole entry, looked up): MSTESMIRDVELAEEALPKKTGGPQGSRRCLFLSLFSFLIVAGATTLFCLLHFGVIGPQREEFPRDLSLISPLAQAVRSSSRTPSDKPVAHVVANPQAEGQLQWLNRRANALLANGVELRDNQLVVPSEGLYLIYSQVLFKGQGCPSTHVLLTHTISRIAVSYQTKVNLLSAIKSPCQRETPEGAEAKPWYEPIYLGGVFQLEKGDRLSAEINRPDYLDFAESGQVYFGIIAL

COc1ccc2nc(N)sc2c1
inactive: all assays above

CN1C(=O)N(C)C(O)C1O (centres undefined)
inactive: [1] | [2] | [3] | [4] | [5] | [6] | [7] | [9] | [10] | [11] | CD40, CD40 (gene 958) | [12] | [13] | [14] | [15] | [16] | [17] | [18] | [19]
active: CD40, CD40 (gene 958) 1.5 µM

CCO[Si](C)(OCC)OCC
not listed: [8]
inactive: all other assays above

O=Nc1ccc(O)cc1
inactive: all assays above

C#CC1(O)CC[C@H]2[C@@H]3CCC4=CCCC[C@@H]4[C@H]3CC[C@@]21C (some centres undefined)
inactive: [16]
active: [1] 37.5 µM | [2] 36.7 µM | [3] 13.6 µM | [4] 34 µM | [5] 30.6 µM | [6] 31.7 µM | [7] 20 µM | [8] 25.4 µM | [9] 30.9 µM | [10] 31.9 µM | [11] 35.1 µM | CD40, CD40 (gene 958) 20 µM | [12] 30.3 µM | [13] 35 µM | [14] 29.6 µM | [15] 35.7 µM | [17] 29 µM | [18] 31.2 µM | [19] 33.3 µM

S=C(NC1CCCCC1)NC1CCCCC1
inactive: all assays above

O=c1c2ccccc2oc2ccccc12
inactive: all assays above

CCCCCCCCc1ccc(Nc2ccc(CCCCCCCC)cc2)cc1
inactive: all assays above
